Hit rate of the full screen: of about 100,000 compounds, about 770 (0.77%) were called active. Shown is part of a subset that was picked to be rich in actives. Values without a mark were called inactive. Cut-off read from the data, not from the text of the source: active = inhibition above about 50%; inactive = the rest.
Target: Gag-Pol polyprotein (Human immunodeficiency virus type 1 group M subtype B (isolate HXB2)) (UniProt P04585)
Test: RNase H inhibition, HIV 1 Gag Pol polyprotein, FRET biochemical assay, screening (AID 372)
Details: HIV-1 RT RNase H, FRET RNA/DNA substrate fluorescence; at 10 µM; stronger effect = higher value

Row | SMILES | inhibition
1 | COc1cc(C(=O)NN2C(=O)/C(=C/c3ccc(OC)c(OC)c3)SC2=S)ccc1O | 61% (active)
2 | CCOc1cc(/C=C(/C#N)C(=O)Nc2ccc(O)cc2)ccc1OC | 8%
3 | CCN(CC)c1ccc(N2C(=O)/C(=C\c3ccc(C)o3)SC2=S)cc1 | 3%
4 | O=C(Nc1ccc2nn(-c3ccccc3)nc2c1)c1ccc([N+](=O)[O-])cc1 | 12%
5 | O=C1NC(=O)N(c2ccccc2)C(=O)/C1=C\c1cccc(OCc2ccc(F)cc2)c1 | 9%
6 | O=C(O)CCCCCN1C(=O)C(=O)/C(=C(/O)c2ccc(Cl)cc2)C1c1ccccc1 (stereo not drawn) | 13%
7 | O=C(/C=C/c1ccco1)Nc1ccc2nn(-c3ccccc3)nc2c1 | 24%
8 | COc1cc(/C=N/NC(=O)COc2ccc(C(C)(C)CC(C)(C)C)cc2[N+](=O)[O-])ccc1OC(=O)c1ccc([N+](=O)[O-])cc1 | 28%
9 | CCCCNCCOc1ccccc1OCC | 12%
10 | O=C(Nc1nc2ccccc2n1Cc1ccc(Cl)cc1)c1ccc(Cl)cc1 | 11%
11 | CCN(CC)CCN1C(=O)C(=O)/C(=C(\O)c2ccc([N+](=O)[O-])cc2)C1c1ccc(OC)cc1 (stereo not drawn) | 2%
12 | CCOC(=O)c1cc(Br)c(Cl)cc1[N+](=O)[O-] | 10%
13 | CCOC(=O)C1CCN(C(=O)COc2ccc(C)cc2C)CC1 | 4%
14 | COc1cc(/C=C2\SC(=S)NC2=O)cc(Cl)c1OS(=O)(=O)c1ccccc1 | 11%
15 | O=C1NC(=O)N(c2ccc(Cl)cc2)C(=O)/C1=C/c1cccn1-c1ccccc1 | 12%
16 | Cc1ccc(/C(O)=C/c2nc3ccccc3oc2=O)o1 | 54% (active)
17 | O=C1NC(=S)S/C1=C\c1ccccc1OCCOc1ccccc1Cl | 46%
18 | c1ccc(CNc2nc(-c3ccccc3)[n+](-c3ccccc3)s2)cc1 | 52% (active)
19 | CCN1C(=O)/C(=C/c2ccc(C)o2)C(=O)NC1=S | 21%
20 | Cc1cccc2c(Nc3ccccc3)c3ccccc3nc12 | 17%

Row | SMILES | inhibition
21 | CCCCCCOC(=O)C1=C(C)NC(=O)NC1c1ccc(Br)cc1 (stereo not drawn) | 53% (active)
22 | O=C(COc1ccc2ccccc2c1)N/N=C/c1ccccc1 | 4%
23 | O=C(Cn1c(NCCO)nc2ccccc21)c1cccc(Br)c1 | 3%
24 | O=C(Nc1nnc(CSCc2ccc(Cl)cc2Cl)s1)Nc1ccc(Cl)cc1Cl | 33%
25 | Cc1ccc(N2C(=O)CC(Sc3ccccc3C(=O)O)C2=O)c([N+](=O)[O-])c1 (stereo not drawn) | 0%
26 | CNC(=O)OCCc1ccc(-c2ccccc2)o1 | 4%
27 | CC1(C)CC(=O)C=C(Nc2cc([N+](=O)[O-])ccc2N)C1 | 7%
28 | CCOC(=O)C1=C(C)N=c2s/c(=C\c3ccc(-c4ccc(OC)cc4[N+](=O)[O-])o3)c(=O)n2C1c1ccc(OC)cc1 (stereo not drawn) | 0%
29 | COc1ccc(CCNC(=O)COc2ccc(Br)cc2)cc1OC | 1%
30 | N#C/C(=C\c1ccc(O)c(O)c1)c1nc(-c2cccc([N+](=O)[O-])c2)cs1 | 60% (active)
31 | Cc1ccc2nc(-c3ccc(C)c(NC(=S)NC(=O)c4cccc(F)c4)c3)oc2c1 | 52% (active)
32 | CCC(=O)Nc1ccc2nc(SCC(=O)Nc3ccc(C(C)=O)cc3)sc2c1 | 14%
33 | COc1ccc(-c2cc(-c3ccc(OC)cc3)c(C#N)c(SCC(=O)c3ccc(C)cc3)n2)cc1 | 17%
34 | Cc1ccc(C)n1-c1ccc(C(=O)O)c(Cl)c1 | 16%
35 | COc1cccc(Nc2nc(-c3cc4cc(Br)ccc4oc3=O)cs2)c1 | 12%
36 | Cc1nnc(SCc2ccc(F)cc2)s1 | 0%
37 | Clc1ccc(Nc2nc(Nc3ccc(Cl)cc3)nc(N3CCOCC3)n2)cc1 | 11%
38 | Oc1ccc(C=Nc2ccc(N=Cc3ccc(O)cc3)cc2)cc1 | 15%
39 | O=C1C2C3C=CC(CC3)C2C(=O)N1/N=C/c1cccs1 (stereo not drawn) | 56% (active)
40 | CCOc1ccccc1OCCOc1cccc(Br)c1 | 3%

Row | SMILES | inhibition
41 | COCCOC(=O)C1=C(C)NC(=O)NC1c1ccc(C)s1 (stereo not drawn) | 8%
42 | O=C(c1ccccc1)c1ccc2[nH]c(=O)[nH]c2c1 | 0%
43 | Cc1ccc(-c2ccccc2)n1-c1ccccc1C(=O)O | 12%
44 | COc1ccc(OC)c(/C=C2\SC(N3CCCCCC3)=NC2=O)c1 | 11%
45 | CCOC(=O)C1=C(C)NC2=C(C(=O)CC(c3ccc(OC)cc3)C2)C1c1ccc(OC)c(OC)c1 (stereo not drawn) | 11%
46 | CC(=O)Oc1ccc(C(=O)Nc2cccc([N+](=O)[O-])c2C)cc1 | 6%
47 | O=C(O)c1ccc(-n2c(/C=C\c3ccccc3)nc3ccccc3c2=O)cc1 | 7%
48 | COc1cc([N+](=O)[O-])ccc1NC(=O)c1cc2ccccc2cc1OC | 53% (active)
49 | CCOc1cc(C(=O)Nc2ccc(OC)c(Cl)c2)cc(OCC)c1OCC | 8%
50 | CC(=O)c1ccc(NC(=S)NC(=O)c2ccc(Br)cc2)cc1 | 0%
51 | O=C(O)c1ccc(-c2ccc(/C=C3\SC(=S)N(c4ccc([N+](=O)[O-])cc4)C3=O)o2)cc1 | 49%
52 | CCC(Sc1nc2ccccc2s1)C(=O)Nc1ccc([N+](=O)[O-])cc1 (stereo not drawn) | 10%
53 | CCC(C(=O)N1c2ccccc2C(C)=CC1(C)C)c1ccccc1 (stereo not drawn) | 50% (active)
54 | CC(C)OC(=O)COc1ccc2c(c1)oc(=O)c1ccccc12 | 0%
55 | C=CCc1ccc(OCCOc2cccc(/C=C3\SC(=S)N(CC)C3=O)c2)c(OC)c1 | 26%
56 | Nc1c2c(cc3ccccc13)C(=O)c1ccccc1C2=O | 46%
57 | O=C(CSc1nc2ccccc2s1)Nc1ccc(Cl)cc1 | 37%
58 | CCOc1ccc(NC(=S)NC(=O)/C=C/c2ccc(C)cc2)c([N+](=O)[O-])c1 | 21%

From PubChem BioAssay AID372 (MTDP, 2006)
